Data on 5 molecules can be found in PubChem BioAssay.

Molecules are shown by their SMILES. Activity calls are given as the source filed them.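 How the source made its calls: active means normalized viability below 100% at a tested concentration; inactive means the rest.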

The viability is a read-out of living cells in per cent, often relative to untreated cells.

One experiment in a line: drug combination growth inhibition, ovarian cancer – cell-based, oncology-focused library, rucaparib conditional, profiling panel (AID 1508598). As to conditions: patient-derived ovarian cancer cells, CellTiter-Glo viability, 144 h; at 0.313 µM; OCI-C5x cells; with rucaparib 10 µM; active compounds read low; 100% = cells with rucaparib alone. On the technique in general: ATP-based viability assays read luminescence as a measure of living cells.
Take `O=C(CCCCCCC(=O)Nc1ccc([C@H]2O[C@@H](CSc3nc(-c4ccccc4)c(-c4ccccc4)o3)C[C@@H](c3ccc(CO)cc3)O2)cc1)NO`: the viability is 116% (inactive).

As for `CNC(=O)c1cc(Oc2ccc(NC(=O)Nc3ccc(Cl)c(C(F)(F)F)c3)c(F)c2)ccn1`, the viability was 104% (inactive).

On to `CS(=O)(=O)N1CCc2c(-c3cnc(N)nc3)nc(N3CCOCC3)nc21`, for which the viability was 91.8% (active).

For `Nc1ccn([C@@H]2O[C@H](CO)[C@@H](O)C2(F)F)c(=O)n1`, the viability is 36.8% (active).

In the case of `CNC(=O)c1cc(COc2nnc(Nc3ccc(Cl)cc3)c3ccoc23)ccn1`, the viability was 108% (inactive).

The same experiment, now with this note: patient-derived ovarian cancer cells, CellTiter-Glo viability, 144 h; at 0.313 µM; OCI-C5x cells; without rucaparib; active compounds read low.
As to `O=C(CCCCCCC(=O)Nc1ccc([C@H]2O[C@@H](CSc3nc(-c4ccccc4)c(-c4ccccc4)o3)C[C@@H](c3ccc(CO)cc3)O2)cc1)NO`, the viability is 137% (inactive).

In the case of `CNC(=O)c1cc(Oc2ccc(NC(=O)Nc3ccc(Cl)c(C(F)(F)F)c3)c(F)c2)ccn1`, the viability is 102% (inactive).

With `CS(=O)(=O)N1CCc2c(-c3cnc(N)nc3)nc(N3CCOCC3)nc21`, the viability is 105% (inactive).

Consider `Nc1ccn([C@@H]2O[C@H](CO)[C@@H](O)C2(F)F)c(=O)n1`, for which the viability is 35.1% (active).

`CNC(=O)c1cc(COc2nnc(Nc3ccc(Cl)cc3)c3ccoc23)ccn1`: the viability is 113% (inactive).
